# Measurements taken from the supplement of paper PMC3334620.
# In all, about 33,000 sequences were measured (“E-score (-0.5 to 0.5)”: median about -0.043, highest 2% from about 0.37 on). The list comes from a sample in which the highest values are over-represented; it also holds similar and randomly drawn sequences.
# Target: T1, Upc2 (UniProt Q12151)
# T1 sequence: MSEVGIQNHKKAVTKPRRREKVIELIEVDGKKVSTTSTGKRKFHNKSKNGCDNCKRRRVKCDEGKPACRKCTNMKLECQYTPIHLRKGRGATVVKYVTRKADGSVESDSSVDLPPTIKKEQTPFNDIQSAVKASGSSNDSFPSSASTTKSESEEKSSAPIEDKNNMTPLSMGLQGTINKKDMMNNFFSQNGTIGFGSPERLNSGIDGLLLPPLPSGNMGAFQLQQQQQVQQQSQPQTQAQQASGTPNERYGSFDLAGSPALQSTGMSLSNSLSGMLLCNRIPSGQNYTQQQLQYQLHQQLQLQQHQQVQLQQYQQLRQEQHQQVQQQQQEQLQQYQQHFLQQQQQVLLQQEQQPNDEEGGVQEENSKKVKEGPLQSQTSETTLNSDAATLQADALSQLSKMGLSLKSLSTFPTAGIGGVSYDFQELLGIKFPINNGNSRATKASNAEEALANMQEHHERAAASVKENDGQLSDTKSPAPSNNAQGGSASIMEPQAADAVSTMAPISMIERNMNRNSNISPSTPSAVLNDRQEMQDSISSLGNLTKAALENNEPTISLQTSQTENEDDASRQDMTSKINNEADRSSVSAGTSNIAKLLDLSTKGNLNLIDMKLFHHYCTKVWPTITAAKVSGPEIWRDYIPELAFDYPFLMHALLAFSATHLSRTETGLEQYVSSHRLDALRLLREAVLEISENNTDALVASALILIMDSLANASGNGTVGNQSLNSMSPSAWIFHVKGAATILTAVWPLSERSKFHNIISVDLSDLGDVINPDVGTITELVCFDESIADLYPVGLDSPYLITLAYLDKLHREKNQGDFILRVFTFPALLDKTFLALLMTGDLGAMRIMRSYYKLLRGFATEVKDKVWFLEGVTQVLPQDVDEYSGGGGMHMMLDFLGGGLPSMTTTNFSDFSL
# Test: PBM E-score (8-mer binding enrichment) (E-score (-0.5 to 0.5)); higher = stronger / more preferred TF binding
# Settings: protein concentration: 200 nM; construct: GST-full length
# Method in brief: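 PURExpress in vitro transcription/translation supplied GST-tagged yeast transcription factors, either full-length or DNA-binding domain. Applied at about 100-200 nM to universal all-10-mer Agilent arrays double-stranded by primer extension, the bound protein was detected with fluorescent anti-GST. E-scores, modified Wilcoxon-Mann-Whitney statistics, were given by the Universal PBM Analysis Suite to ungapped eight-base words pooled with their reverse complements after masliner normalisation.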
row,Sequence,PBM E-score
1,CCGAACGG,0.199
2,CTCCACCA,-0.177
3,AGCTCAGA,-0.0803
4,GTGGTTGA,-0.0855
5,GACCGTGA,-0.166
6,ATATCGTA,0.427
7,ATTACGAA,0.339
8,CGTACCAA,0.392
9,AACGAGGG,0.43
10,AGTGCGAT,0.0239
11,GGTATAAC,0.135
12,GATACGGC,0.324
13,ATCGATCA,0.0619
14,CCAAGCTA,-0.182
15,GGTTGGGA,-0.0786
16,GCACGGAA,-0.15
17,AACGATCG,0.383
18,CTCCGTAC,0.376
19,GGACGAAC,0.0508
20,ACACGAGA,0.244
21,GGATACGA,0.463
22,GTGGACAC,-0.158
23,ACCGAGTA,0.25
24,ACCTCGTC,0.0626

row,Sequence,PBM E-score
1,CAAGGTGG,-0.0983
2,CTTTCGTA,0.416
3,CCGAGGTA,0.125
4,AATGACCC,-0.157
5,CGACGACA,0.173
6,GGCGTAGA,0.048
7,CCTGTACC,-0.0294
8,ATCGTTTG,0.452
9,CGCGTTCC,0.223
10,CCCTCGGA,0.195
11,GTACGCAA,0.247
12,CCAATCGG,-0.174
13,CGAACGAC,0.401
14,ACGATCGT,0.438
15,ACACGACT,0.194
16,GCTCGTGA,0.00182
17,GAAAAACC,-0.037
18,GGACATTA,0.01
19,GCGGTACC,0.0215
20,TCGGAAAA,0.234
21,AAGCGTAT,0.33
22,CGGTAAAC,0.206
23,ACTGACTC,-0.192
24,GCACCGTA,0.371

row,Sequence,PBM E-score
1,CAATAGAA,-0.241
2,CACGACTC,0.0449
3,AAGTACGC,0.115
4,GATACGCC,0.189
5,GCTGCAGC,-0.125
6,CAACGGGC,0.00552
7,CCTTGCCC,-0.056
8,GCAACGAA,0.314
9,CACTTTCA,-0.151
10,AACGAACT,0.371
11,AGTACAGC,-0.156
12,TACGAAGA,0.448
13,GAGCGATA,0.218
14,AAGCCAGA,-0.2
15,ACCCACAC,0.11
16,GTCGTAAA,0.477
17,TAGATTAA,0.104
18,CCGTTCCG,0.323
19,CCCTCACA,-0.164
20,ACCGAATA,0.0988
21,CGGAAGCC,-0.0575
22,CGCGAGAA,0.0746
23,GCTGCGGA,-0.164
24,AGTCCTGA,-0.291

row,Sequence,PBM E-score
1,AACCTCGA,0.0605
2,CCCTCTCC,-0.339
3,CGCAGCCC,-0.0774
4,AGGGCTAC,-0.113
5,GATCGTCC,-0.151
6,CCAATCCG,-0.0814
7,GAGGTTTA,0.0651
8,ATACGGAC,0.394
9,GATCGTAC,0.442
10,CCGGTACA,0.106
11,AATAACGT,0.133
12,ACGAGTAT,0.376
13,CTACGGAG,-0.138
14,GACGAAAA,0.177
15,CCTGCAAA,-0.0886
16,ACTGAACT,-0.0256
17,CCGTCGGA,0.0146
18,GATTGTGA,-0.112
19,CGGATACA,0.201
20,TCACGACA,-0.138
21,TAAAATCA,0.0046
22,ATAGTACA,0.149
23,AGCAGCAC,-0.113
24,AGAGCTAG,-0.113

row,Sequence,PBM E-score
1,CCCTTCGG,-0.0969
2,CTCCCACC,-0.0368
3,AGTGAACT,-0.117
4,ACAAGCCC,-0.1
5,CAAGTAAA,0.0181
6,CGCATACC,0.212
7,AGCGCAAC,0.149
8,AAGCTACA,-0.125
9,AGCTTATA,0.0662
10,AAACAGGA,-0.139
11,TCCGAGCA,0.176
12,CTCCCAAA,-0.0646
13,GTTCGTCA,-0.0278
14,CATTTCGA,0.0247
15,ACGTCGTC,0.206
16,AACGAACA,0.426
17,CTAGGGAA,-0.179
18,TAAACGGA,0.454
19,CCTGAAGC,-0.175
20,GGTTATAC,0.383
21,ATTCGTTA,0.346
22,CGTTATAC,0.367
23,CGTTCCAG,0.391
24,GAACGAAC,0.441

row,Sequence,PBM E-score
1,ATCGACTG,0.0556
2,AATCGTTA,0.292
3,CTATCAGA,-0.13
4,AGACGGCG,-0.0186
5,CTTTTATC,0.00372
6,CTAAGAGA,-0.0721
7,TAACGATA,0.387
8,CCCGTACA,0.398
9,GGCGTTGA,-0.0389
10,GAAAGCCA,-0.231
11,GCGTCGCA,0.19
12,GTTCGTTA,0.403
13,ACGTCCCA,-0.208
14,AGATGGCC,-0.176
15,AAAGGTGG,-0.0797
16,ATCTCGTA,0.464
17,CGGTTACA,0.156
18,GAGTACAA,-0.0557
19,CACTCGTC,0.0141
20,CATCGTAA,0.389
21,GGGTCGTA,0.42
22,AGTATGCC,-0.189
23,CTAATTCA,-0.0938
24,CGAGAGAA,0.113

row,Sequence,PBM E-score
1,AGAGGACG,-0.0919
2,CGTATGCC,0.372
3,CTTTCGTC,-0.043
4,GGTACGTA,0.313
5,CTCAGCTC,-0.114
6,GTTTACTA,0.224
7,CCGACAGG,-0.0268
8,ACACCATC,-0.205
9,TCAGAAAA,-0.153
10,GCGAACCA,0.164
11,GCGAGGAC,-0.102
12,ACACGAAC,0.216
13,AAGAACGT,0.108
14,AAAAAACA,-0.00292
15,CCGCCCAG,-0.0999
16,AGGACTTG,-0.287
17,ATATATAA,0.141
18,CTAACCGA,0.37
